Test results: PubChem BioAssay

test: FRG1 expression reporter modulators in myotubes – cell-based, C2C12 myotubes, firefly/Renilla luciferase, luminescence, FRG1 inhibition for FSHD, primary screen (AID 1084); conditions: FRG1 promoter luciferase, higher = more signal, called active from +8 up or from −8 down

z-score, inactive:
O=c1cccc(CCc2ccccc2)o1 1.17
COc1ccc([Si](C)(C)[C@H]2[C@H](CCn3cc(CCO)nn3)O[C@@]3(C(=O)N(Cc4ccc(N5CCOC5=O)cc4)c4ccccc43)[C@@H]2C)cc1 -3.54
C=CC[C@@H](OC(=O)Nc1ccc(OC)cc1)c1ccc(O)c2ccccc12 6.38
CC(c1ccccc1)C(O)C1C=CC2C(=O)NC(=O)C2N1Nc1ccccn1 (stereo unspecified) 1.14
CC(C)CNC(=O)[C@@H]1c2ccccc2C(=O)N(Cc2cc(C(F)(F)F)cc(C(F)(F)F)c2)[C@H]1c1ccc(CO)cc1 0.53
C[C@]1(C(=O)NCc2ccccc2)c2ccccc2C(=O)N(Cc2cc(F)cc(C(F)(F)F)c2)[C@H]1c1ccc(CO)cc1 -3.12
O=C1O[C@H](c2ccccc2)[C@H](c2ccccc2)N2[C@H]1[C@@H](C(=O)Nc1nc3ccccc3s1)[C@]1(C(=O)Nc3ccccc31)[C@H]2c1ccc(O)cc1 0.678
CN(C)CCCNC(=O)[C@@]1(Cc2ccccc2I)c2ccccc2C(=O)N(Cc2ccccc2C(F)(F)F)[C@H]1c1ccc(CO)cc1 -1.1
CCCCCN1CC=CC23O[C@@H]4C=CCOC(=O)[C@@H]4[C@H]2C(=O)N(CCCO)[C@@H]3C1=O (stereo partly specified) -0.482
C=C(CCCC)/C(=C/C[C@H](OC(C)=O)c1ccc(CO)o1)c1cnc2ccccc2c1 0.13
CC(C)NC(=O)[C@@]1(Cc2ccccc2I)c2ccccc2C(=O)N(Cc2ccccc2)[C@H]1c1ccc(CO)cc1 -2.91
O=C1C2C=CC(C(O)c3ccc(B(O)O)cc3)N(Nc3ccccc3)C2C(=O)N1c1ccccc1 (stereo unspecified) 4.59
O=C1C[C@]2(c3ccc([N+](=O)[O-])cc3)C(=O)N(CC(F)(F)F)c3cc(CO)ccc3[C@H]2N1CC12CC3CC(CC(C3)C1)C2 -0.659
N#Cc1ccc(NN2C(C(O)c3cccs3)C=CC3C(=O)N(c4ccccc4)C(=O)C32)cc1 (stereo unspecified) -0.911
COCCOC(=O)N1C(=O)[C@@]2(c3cc(C#CCNC(N)=O)ccc31)[C@H](C(=O)N1CCc3cc(OC)c(OC)cc3C1)[C@H]1C(=O)O[C@H](c3ccccc3)[C@H](c3ccccc3)N1[C@@H]2c1ccc(OCCO)cc1 0.363
CC(=O)Nc1cc(Br)ccc1C(=O)O 0.466
C=CCOC(=O)[C@@H]1[C@H]2C(=O)O[C@H](c3ccccc3)[C@H](c3ccccc3)N2[C@H](c2ccc(OCCOC(=O)[C@@H]3C[C@@H]4C(=O)N[C@@H](Cc5ccccc5)C(=O)N4[C@@H]3c3cccc(OCCO)c3)cc2)[C@@]12C(=O)Nc1ccc(I)cc12 1.06
[N-]=[N+]=NCc1ccccc1C[C@]1(C(=O)O)N=C(c2ccc(OCCCO)cc2)O[C@H]1c1ccccc1CN=[N+]=[N-] -1.66
NCCCCCNC(=O)[C@H]1C[C@H]2C(=O)NCC(=O)N2[C@H]1c1cccc(OCCO)c1 1.11
COc1cc2c(cc1OC)CN(C(=O)[C@@H]1[C@H]3C(=O)O[C@H](c4ccccc4)[C@H](c4ccccc4)N3[C@H](c3ccccc3OCCO)[C@@]13C(=O)Nc1ccc(C#CCNC(N)=O)cc13)CC2 0.297
C=C(COC)C(=O)CC[C@H](OC(C)=O)c1cccc(OCCO)c1 0.39
CCOC(=O)C[C@H]1[C@H](OC(=O)Cc2ccc3c(c2)OCO3)[C@@H](NC(=O)C2CCCCC2)c2cc(OCCCO)ccc2N1C(=O)Cc1ccc(OC)cc1 -2.5
COCCOC(=O)N1C(=O)[C@@]2(c3cc(C#CCNC(N)=O)ccc31)[C@H](c1ccc(OCCO)cc1)N1[C@H](c3ccccc3)[C@H](c3ccccc3)OC(=O)[C@H]1[C@@H]2C(=O)N1CCc2cc(OC)c(OC)cc2C1 1.08
COCCOC(=O)N1C(=O)[C@@]2(c3cc(C#CC4(O)CCCCCC4)ccc31)[C@H](C(=O)N1CCCCCCC1)[C@H]1C(=O)O[C@H](c3ccccc3)[C@H](c3ccccc3)N1[C@@H]2c1ccccc1OCCO 0.25
C=C(COC)/C(=C/C[C@H](OC(=O)c1ccncc1)c1cccc(OCCO)c1)c1cc(C(=O)OC)ccc1OC -0.889
COc1c(C)cc(-c2cc3c(c(-c4ccc(Oc5ccccc5)cc4)n2)[Si](C(C)C)(C(C)C)OC3)cc1C 0.643
CCOC(=O)C1=CCC(c2ccc(C#N)cc2)N(S(=O)(=O)c2ccc(C)cc2)C1 (stereo unspecified) -3.85
CCOC(=O)C1=C[C@@H](C(C)C)N(S(=O)(=O)c2ccc(C)cc2)[C@H]1c1ccc(C(C)C)cc1 -1.89
CCOC(=O)C1=CCC(C(C)(C)C)N(S(=O)(=O)c2ccc(C)cc2)C1 (stereo unspecified) -2.07
CCCCC=C[C@@H](NC(=O)c1ccco1)c1ccccc1 1.36
CC(C)(C)N1CC=CC23O[C@@H]4C=CCOC(=O)[C@@H]4[C@H]2C(=O)N(CCCCCO)[C@@H]3C1=O (stereo partly specified) 0.952
O=C1C=CC(=O)[C@@H]2CC(COc3ccccc3)=C3[C@@H](CCc4ccccc4)OB(O)C[C@@H]3[C@H]12 -1.29
Cc1ccccc1C(O)C1C=CC2C(=O)N(C)C(=O)C2N1N1CCCCC1 (stereo unspecified) 0.703
CCOC(=O)C[C@H]1[C@H](OC(=O)c2ccc(C(=O)c3ccccc3)cc2)[C@@H](NC(=O)C2CCCCC2)c2cc(OCCCO)ccc2N1C(=O)c1ccccc1 -0.541
Cc1ccc(S[C@]2(C(=O)NCC(C)C)CC(=O)N(Cc3ccccc3Cl)[C@@H]2c2ccc(CO)cc2)cc1 -2.55
COc1cccc(C(=O)O[C@H]2CC[C@]3(C)C4=C(CCC3C2(C)C)[C@]2(C)CC[C@H]([C@H](C)CCCC(C)C)[C@@]2(C)CC4)c1 (stereo partly specified) -1.06
